The values below come from PubChem BioAssay (NCI).

Compounds without any hit were thinned out: in the full panel of roughly 83,000, 20% have a hit.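 Single-dose data. Exposure time 48 hours. Values below 10 considered active.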 A number with no mark means an inactive call. Activity calls are given as the source filed them.

Among the test systems are SR leukemia; RPMI-8226 leukemia; OVCAR-8 ovarian; OVCAR-5 ovarian; OVCAR-4 ovarian; SK-OV-3 ovarian; IGROV1 ovarian; OVCAR-3 ovarian; HS 578T breast; NCI/ADR-RES ovarian; T-47D breast; BT-549 breast; MDA-MB-435 melanoma; SW-620 colon; MCF7 breast; HCT-116 colon; HCC-2998 colon; KM12 colon.
Holding throughout (experiment): NCI-60 one-dose screen, 48 h (100 = growth as untreated, 0 = no growth, -100 = all killed)
Conditions in all cases: 10 µM unless noted

For `N#CC1=C(N)Oc2c(ccc3cccnc23)C1c1ccccc1` (stereo not drawn), the growth is 35.2% in the test with SR leukemia; 11.6% in the test on RPMI-8226 leukemia; 45.2% with OVCAR-8 ovarian; 56.3% in the test on OVCAR-5 ovarian; 44.9% with OVCAR-4 ovarian; 58.3% in the test with SK-OV-3 ovarian. Besides, the growth was 42.4% with IGROV1 ovarian; -6.82% (active) in the test on OVCAR-3 ovarian; 35.6% in the test with HS 578T breast; -11.2% (active) with NCI/ADR-RES ovarian; 50.4% in the test with T-47D breast; 51.8% with BT-549 breast. Besides, the growth with MDA-MB-435 melanoma is -47.4% (active); in the test with SW-620 colon, 29%; with MCF7 breast, 24.6%; with HCT-116 colon, 22.2%; in the test on HCC-2998 colon, 50.4%; in the test on KM12 colon, 25.2%.

As for `O=[N+]([O-])c1ccc(N/N=C\c2cc(Cl)ccc2O)nc1`, the growth with SR leukemia was 10.6%; in the test on RPMI-8226 leukemia, 40.8%; with OVCAR-8 ovarian, 32.9%; in the test on OVCAR-5 ovarian it was 88.8%; with OVCAR-4 ovarian, 36.1%; in the test with SK-OV-3 ovarian, 46.6%. The growth in the test with IGROV1 ovarian is 30.4%; with OVCAR-3 ovarian, 48.5%; in the test with HS 578T breast, 64.2%; in the test with NCI/ADR-RES ovarian, 17.4%; in the test with T-47D breast, 25.4%; with BT-549 breast, 42.4%. Moreover, the growth in the test on MDA-MB-435 melanoma was 48.7%; in the test on SW-620 colon, 32.4%; in the test with MCF7 breast, 16%; in the test on HCT-116 colon, 16.7%; in the test on HCC-2998 colon, 42%; in the test with KM12 colon, 29%.

With `COc1cc(C2=Nc3c(N)nc(N)nc3NC(c3cccc(Nc4ccnc5cc(C(F)(F)F)ccc45)c3)C2)cc(OC)c1OC` (stereo not drawn), the growth with SR leukemia was 0.109% (active); in the test with RPMI-8226 leukemia, 10.8%; in the test with OVCAR-8 ovarian, 68.8%; in the test with OVCAR-5 ovarian, 129%; in the test on OVCAR-4 ovarian it was 74.7%; in the test on SK-OV-3 ovarian it was 88.1%. The growth was 65.6% in the test on IGROV1 ovarian; 83.5% in the test with OVCAR-3 ovarian; 62.7% in the test with HS 578T breast; 95.3% in the test on NCI/ADR-RES ovarian; 95.4% in the test on T-47D breast; 112% in the test on BT-549 breast. Besides, the growth in the test on MDA-MB-435 melanoma is 69.2%; in the test with SW-620 colon it was 78.7%; in the test with MCF7 breast, 37.3%; in the test with HCT-116 colon it was 48.9%; with HCC-2998 colon it was 77.2%; in the test with KM12 colon, 66.4%.

For the molecule `CC1(C)CC(=O)C2=C(C1)OC(C(=O)c1ccccc1)C2c1cccc(Oc2ccccc2)c1` (stereo not drawn), the growth in the test on SR leukemia was 26.2%; with RPMI-8226 leukemia, 34.6%; in the test on OVCAR-8 ovarian, 48.5%; in the test with OVCAR-5 ovarian, 88.7%; in the test on OVCAR-4 ovarian, 28.6%; in the test with SK-OV-3 ovarian, 64%. The growth in the test with IGROV1 ovarian was 89.5%; in the test on OVCAR-3 ovarian, 64.2%; in the test with HS 578T breast, 68.4%; with NCI/ADR-RES ovarian it was 38.3%; with T-47D breast, 5.71% (active); in the test with BT-549 breast, 40.1%. The growth in the test with MDA-MB-435 melanoma is 44.5%; in the test with SW-620 colon, 54.2%; in the test with MCF7 breast it was 28.5%; with HCT-116 colon, 33.8%; in the test on HCC-2998 colon, 71.9%; in the test with KM12 colon, 37.7%.

As to `COc1nc2ccccc2cc1/C=C1/C=C(c2ccccc2)NC1=O`, the growth was 20% in the test with SR leukemia; 53.7% in the test with RPMI-8226 leukemia; 44.8% in the test with OVCAR-8 ovarian; 85.4% in the test on OVCAR-5 ovarian; 65% with OVCAR-4 ovarian; 50.3% with SK-OV-3 ovarian. Also, the growth in the test with IGROV1 ovarian is 39%; with OVCAR-3 ovarian, 17.2%; in the test with HS 578T breast it was 25.8%; in the test on NCI/ADR-RES ovarian, 32.8%; in the test on T-47D breast, 37.3%; in the test with BT-549 breast, 51.4%. Further, the growth is -12.5% (active) in the test with MDA-MB-435 melanoma; 27.7% in the test on SW-620 colon; 24.2% in the test on MCF7 breast; 12.7% with HCT-116 colon; 80.6% with HCC-2998 colon; 31.5% in the test with KM12 colon.

Take `NS(=O)(=O)Oc1cccc(-c2nc3sccn3c2-c2ccccc2)c1`: the growth in the test with SR leukemia is 19.8%; in the test with RPMI-8226 leukemia, 44.1%; in the test on OVCAR-8 ovarian, 66.8%; with OVCAR-5 ovarian, 95.2%; in the test with OVCAR-4 ovarian, 74.9%; in the test with SK-OV-3 ovarian, 76.7%. Further, the growth with IGROV1 ovarian is 54.4%; in the test with OVCAR-3 ovarian, 39.1%; with HS 578T breast, 47%; in the test with NCI/ADR-RES ovarian, 48.1%; in the test with T-47D breast, 36.2%; with BT-549 breast, 54%. Further, the growth in the test on MDA-MB-435 melanoma was 3.29% (active); with SW-620 colon, 35.5%; in the test on MCF7 breast, 26.1%; in the test with HCT-116 colon, 23.5%; in the test with HCC-2998 colon, 87.4%; with KM12 colon, 48.4%.
